# Measured values as given in PubChem BioAssay (NCATS).
# “And” between values parts separate entries of the source, which are not always exact repeats. Equal entries are not always repeated. A number with no mark means an inactive call. Records with an inconclusive call do not appear. The source made the active and inactive calls.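 Rule for the calls, unless noted: active = compounds whose dose series gives a full or clear partial fitted curve of increased nuclear translocation; inconclusive = weak partial curve or effect only at the top dose; inactive = no dose-dependent translocation response.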
# Experiments:
# [1] = target: Glucocorticoid receptor (Homo sapiens) (UniProt P04150); assay: GR-GFP Redistribution (AID 450); conditions: U2OS GR-GFP nuclear translocation, laser cytometry, 2 h; note: potency is the fitted concentration of half-maximal effect
# [2] = target: Glucocorticoid receptor (Homo sapiens) (UniProt P04150); assay: GR-EFC Redistribution (AID 451; calls by dose curve; note: potency is the fitted concentration of half-maximal effect); conditions: CHO-K1 GR-EFC translocation, beta-gal luminescence, 2 h
# In short: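 CHO-K1 cells expressing nuclear EA and GR-ED fragments of b-gal; compounds titrated up to 46 uM final, 2 h at 37 C. GR nuclear translocation read as complemented b-gal luminescence after 1 h RT detection.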
# [3] = target: Mitogen-activated protein kinase 10 (Mus musculus) (UniProt Q61831); assay: JNK3 AlphaScreen Assay (AID 530; active = well fitted curve in either direction with a large enough effect, not every such curve was filed as active;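 note: kinase came from lysate of stimulated human HepG2 cells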; note: potency is the fitted concentration of half-maximal effect;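 for activity change, negative = inhibition: signal reports phosphorylation of biotinylated GST-cJun 1-79 at Ser73 with 10 µM ATP; % is set by controls: 0 for no effect and ±100 for the full control effect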); conditions: JNK3 lysate, c-Jun phosphorylation; series mostly up to 57.1 µM
# In short: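 qHTS format: compounds tested as titrations against IL-1beta/TNF-alpha-activated HepG2 lysate JNK3 with biotin-GST-cJun substrate and 10 uM ATP at room temperature. Loss of anti-phospho-cJun AlphaScreen signal indicates inhibition.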
# [4] = Cell Viability - NIH 3T3 (AID 541; active = well fitted curve in the direction sought with a large enough effect; an effect the other way counts as inactive or inconclusive; note: potency is the fitted concentration of half-maximal effect; nearly all actives have a fitted effect of over 25% in size); conditions: NIH 3T3 cell viability, qHTS; activity change, negative = cytotoxicity: at 92.2 µM (top of the series)
# In short: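 NIH 3T3 mouse embryo fibroblasts (1000 cells/well) were plated in complete medium and treated with compound for 40 hr at 37 °C. Viability was read as intracellular ATP by CellTiter-Glo luminescence; AC50 values came from Hill-equation fits of concentration-response data.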
# [5] = Cell Viability - HUV-EC-C (AID 542; active = well fitted curve in the direction sought with a large enough effect; an effect the other way counts as inactive or inconclusive; note: nearly all actives have a fitted effect of over 35% in size; note: potency is the fitted concentration of half-maximal effect; for activity change, negative = cytotoxicity: % is set by controls: 0 for no effect and ±100 for the full control effect); conditions: HUV-EC-C endothelial cell viability, qHTS; series mostly up to 92.2 µM
# In short: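 HUV-EC-C normal human vascular endothelial cells, 1000 cells/well, pre-incubated 5 hr at 37 °C, then exposed to compounds for 40 hr at 37 °C in complete medium. Viability measured as intracellular ATP by CellTiter-Glo luminescence; AC50 from Hill fits.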
# [6] = Cell Viability - SH-SY5Y (AID 544; active = well fitted curve in the direction sought with a large enough effect; an effect the other way counts as inactive or inconclusive; note: potency is the fitted concentration of half-maximal effect; nearly all actives have a fitted effect of over 55% in size); conditions: SH-SY5Y neuroblastoma cell viability; viability change, negative = cytotoxic: at 92.2 µM (top of the series)
# In short: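 Human neuroblastoma SH-SY5Y cells (1500/well) in complete medium were exposed to compounds for 40 hr at 37 °C; intracellular ATP was then quantified by CellTiter-Glo luminescence after 20 min at room temperature. AC50 came from Hill-equation concentration-response fits.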
# [7] = Cell Viability - Renal Proximal Tubule (AID 545; active = well fitted curve in the direction sought with a large enough effect; an effect the other way counts as inactive or inconclusive; note: nearly all actives have a fitted effect of over 40% in size; note: potency is the fitted concentration of half-maximal effect;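 for activity change, negative = cytotoxicity: 0% = DMSO only and -100% = 100 µM tamoxifen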); conditions: renal proximal tubule cells viability, primary cells of rat origin; activity change, negative = cytotoxicity: at 91.7 µM (top of the series)
# In short: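 Viability taken as intracellular ATP (CellTiter-Glo luminescence) after 40 hr, 37 °C compound treatment of primary proximal tubule cells from rat kidney, 1000 cells/well; Hill-equation fits of qHTS concentration-response data gave AC50.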
# [8] = Cell Viability - Mesenchymal (AID 546; active = well fitted curve in the direction sought with a large enough effect; an effect the other way counts as inactive or inconclusive;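 note: cells exposed to compound for 40 hours before reading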; note: potency is the fitted concentration of half-maximal effect;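 for activity change, negative = cytotoxicity: 0% = DMSO only and -100% = 100 µM tamoxifen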); conditions: mesenchymal cells viability, qHTS; activity change, negative = cytotoxicity: at 91.7 µM (top of the series)
# In short: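 Human kidney mesenchymal cells from normal renal glomeruli, 1000 cells/well, rested 5 hr at 37 °C, then treated 40 hr at 37 °C in complete medium. Cellular ATP read by CellTiter-Glo luminescence; AC50 from Hill-equation fits.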
# [9] = target: 3',5'-cyclic-AMP phosphodiesterase 4B (Homo sapiens) (UniProt Q07343); assay: qHTS Assay for Inhibitors of PDE-IV (AID 607; active = well fitted activation curve with a large enough effect in the main read-out, with a control signal flat, not every such curve was filed as active; note: % of control where 0% means no effect); conditions: HEK293 ACTOne CNG channel cells, membrane potential fluorescence; series mostly up to 22.9 µM
# In short: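 HEK293 ACTOne cells with CNG channel (1000/well), endogenous PDE4; membrane potential dye, compounds up to 22.9 uM final. Fluorescence Ex 535/Em 590; RO 20-1724 (100 uM final) as reference.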
# [10] = Cellular Toxicity (caspase-3) HepG2 (AID 654; active = well fitted curve in the direction sought with a large enough effect; an effect the other way counts as inactive or inconclusive; note: potency is the fitted concentration of half-maximal effect;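 for caspase-3 activation: cells exposed to compound for 16 hours before reading; 0% = DMSO alone and 100% = caspase signal from 100 µM tamoxifen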); conditions: HepG2 caspase-3 activation, luminescence; series mostly up to 92.2 µM
# In short: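 HepG2 cells (1500/well) in complete medium were treated with compounds for 16 hr at 37 °C. Caspase-3/7 activity was then read as luminescence from peptide-aminoluciferin cleavage. AC50 came from Hill fits, normalized to DMSO and 100 uM tamoxifen.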
# [11] = Cellular Toxicity (caspase-3) Jurkat (AID 655; active = well fitted curve in the direction sought with a large enough effect; an effect the other way counts as inactive or inconclusive;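 note: cells exposed to compound for 16 h at 37 °C before reading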); conditions: Jurkat caspase-3 activation, luminescence; series mostly up to 92.2 µM
# In short: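 Luminescent Caspase-Glo 3/7 read-out (20 min, room temperature) after 16 h compound treatment at 37 C of 5000 Jurkat cells per well. AC50 derived by Hill-equation fitting, scaled between DMSO basal and 100 uM tamoxifen stimulation.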
# [12] = Cellular Toxicity (caspase-3) HUV-EC-C (AID 656; active = well fitted curve in the direction sought with a large enough effect; an effect the other way counts as inactive or inconclusive;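 note: 0% = DMSO basal and 100% = 100 µM tamoxifen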); conditions: HUV-EC-C cells, caspase-3 activation (apoptosis), vehicle = 0, 100 µM tamoxifen = 100%; series mostly up to 92.2 µM
# In short: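 Luminescent Caspase-Glo 3/7 readout after 16 h, 37 °C compound exposure of HUV-EC-C endothelial cells, 1000 per well, complete medium. AC50 derived by Hill fitting, with DMSO as baseline and 100 uM tamoxifen as full activation.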
# [13] = Cellular Toxicity (caspase-3) BJ (AID 658; active = well fitted curve in the direction sought with a large enough effect; an effect the other way counts as inactive or inconclusive;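 note: cells exposed to compound for 16 hours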); conditions: BJ fibroblasts, luminescence, normalized: DMSO 0%, staurosporine 100%; series mostly up to 91.7 µM
# In short: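 BJ human foreskin fibroblasts, 1000 cells/well, treated 16 hours at 37 °C in complete medium; caspase 3/7 activity by Caspase-Glo luminescence after 1 hr at room temperature. Normalized to DMSO and 10 uM staurosporine; AC50 from Hill fits.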
# [14] = Cellular Toxicity (caspase-3) MRC-5 (AID 659; active = well fitted curve in the direction sought with a large enough effect; an effect the other way counts as inactive or inconclusive); conditions: MRC-5 cells, luminescence, normalized: DMSO 0%, 10 µM staurosporine 100%; series mostly up to 91.7 µM
# In short: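 MRC-5 human normal lung fibroblasts, 1500 cells/well, treated 16 h at 37 °C in complete medium. Caspase 3/7 measured by Caspase-Glo luminescence after 1 h at room temperature. Normalized to DMSO and 10 uM staurosporine; AC50 from Hill fit.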
# [15] = Cellular Toxicity (caspase-3) Mesangial (AID 660; active = well fitted curve in the direction sought with a large enough effect; an effect the other way counts as inactive or inconclusive;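 note: cells exposed to compound for 16 h before the caspase read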; note: potency is the fitted concentration of half-maximal effect); conditions: mesangial cells; Potency: caspase-3 activation; series mostly up to 91.7 µM
# In short: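 Human renal glomerular mesangial cells (1000/well) were treated with compounds for 16 h at 37 °C in complete medium, then caspase 3/7 activity was read by Caspase-Glo luminescence. Data were normalized to DMSO and 100 uM tamoxifen; AC50 from Hill fits.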
# [16] = Cellular Toxicity (caspase-3) SK-N-SH (AID 661; active = well fitted curve in the direction sought with a large enough effect; an effect the other way counts as inactive or inconclusive;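 note: cells exposed to compound for 16 hours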; note: potency is the fitted concentration of half-maximal effect); conditions: SK-N-SH caspase-3 activation, qHTS; series mostly up to 91.7 µM
# In short: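 SK-N-SH human neuroblastoma cells (1500/well) were treated with compounds for 16 hr at 37 °C in complete medium; caspase 3/7 activity was read by Caspase-Glo luminescence. AC50 came from Hill fits of data normalized to DMSO and 10 uM staurosporine.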
# [17] = Cell Viability - N2a (AID 540; active = well fitted curve in the direction sought with a large enough effect; an effect the other way counts as inactive or inconclusive; note: potency is the fitted concentration of half-maximal effect; nearly all actives have a fitted effect of over 45% in size); conditions: N2a mouse neuroblastoma cell viability; activity change, negative = cytotoxicity: at 92.2 µM (top of the series)
# In short: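 Mouse neuroblastoma N2a cells (1500/well) were preincubated 5 hr at 37 °C, then exposed to compounds for 40 hr at 37 °C in complete medium. Viability was read as intracellular ATP by CellTiter-Glo luminescence; AC50 from Hill fits.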
# [18] = Cell Viability - H-4-II-E (AID 543; active = well fitted curve in the direction sought with a large enough effect; an effect the other way counts as inactive or inconclusive; note: potency is the fitted concentration of half-maximal effect; nearly all actives have a fitted effect of over 35% in size); conditions: H-4-II-E rat hepatoma viability; series mostly up to 92.2 µM
# In short: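 Rat hepatoma H-4-II-E cells (1500/well) were plated, incubated 5 hr at 37 °C, then exposed to compounds for 40 hr at 37 °C. Cellular ATP was read by CellTiter-Glo luminescence; AC50 came from Hill-equation fits of concentration-response data.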
# Glucocorticoid receptor (Homo sapiens), sequence (P04150 whole entry, looked up, the tested form may be a part): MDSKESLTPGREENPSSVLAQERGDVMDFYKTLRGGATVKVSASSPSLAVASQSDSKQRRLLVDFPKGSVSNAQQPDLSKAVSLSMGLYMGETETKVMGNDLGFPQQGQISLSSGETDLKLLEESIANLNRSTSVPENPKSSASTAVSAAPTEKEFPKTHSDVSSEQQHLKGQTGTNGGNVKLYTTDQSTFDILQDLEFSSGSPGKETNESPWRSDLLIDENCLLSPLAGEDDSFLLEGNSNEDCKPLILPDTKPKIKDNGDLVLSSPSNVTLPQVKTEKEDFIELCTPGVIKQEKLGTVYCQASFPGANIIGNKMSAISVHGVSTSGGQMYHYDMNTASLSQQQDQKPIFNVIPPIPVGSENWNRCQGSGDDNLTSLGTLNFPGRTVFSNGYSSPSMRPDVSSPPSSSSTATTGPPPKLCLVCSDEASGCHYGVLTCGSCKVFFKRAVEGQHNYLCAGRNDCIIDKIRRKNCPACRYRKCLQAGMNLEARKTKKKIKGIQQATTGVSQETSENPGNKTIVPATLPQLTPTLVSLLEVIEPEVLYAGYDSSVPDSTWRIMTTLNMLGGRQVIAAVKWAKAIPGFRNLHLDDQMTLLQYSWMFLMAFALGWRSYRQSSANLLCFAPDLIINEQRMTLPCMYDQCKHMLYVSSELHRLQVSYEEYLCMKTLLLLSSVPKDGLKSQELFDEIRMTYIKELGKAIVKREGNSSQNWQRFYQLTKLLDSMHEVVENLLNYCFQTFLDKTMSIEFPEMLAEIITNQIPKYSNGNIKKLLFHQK
# 3',5'-cyclic-AMP phosphodiesterase 4B (Homo sapiens), sequence (Q07343 whole entry, looked up): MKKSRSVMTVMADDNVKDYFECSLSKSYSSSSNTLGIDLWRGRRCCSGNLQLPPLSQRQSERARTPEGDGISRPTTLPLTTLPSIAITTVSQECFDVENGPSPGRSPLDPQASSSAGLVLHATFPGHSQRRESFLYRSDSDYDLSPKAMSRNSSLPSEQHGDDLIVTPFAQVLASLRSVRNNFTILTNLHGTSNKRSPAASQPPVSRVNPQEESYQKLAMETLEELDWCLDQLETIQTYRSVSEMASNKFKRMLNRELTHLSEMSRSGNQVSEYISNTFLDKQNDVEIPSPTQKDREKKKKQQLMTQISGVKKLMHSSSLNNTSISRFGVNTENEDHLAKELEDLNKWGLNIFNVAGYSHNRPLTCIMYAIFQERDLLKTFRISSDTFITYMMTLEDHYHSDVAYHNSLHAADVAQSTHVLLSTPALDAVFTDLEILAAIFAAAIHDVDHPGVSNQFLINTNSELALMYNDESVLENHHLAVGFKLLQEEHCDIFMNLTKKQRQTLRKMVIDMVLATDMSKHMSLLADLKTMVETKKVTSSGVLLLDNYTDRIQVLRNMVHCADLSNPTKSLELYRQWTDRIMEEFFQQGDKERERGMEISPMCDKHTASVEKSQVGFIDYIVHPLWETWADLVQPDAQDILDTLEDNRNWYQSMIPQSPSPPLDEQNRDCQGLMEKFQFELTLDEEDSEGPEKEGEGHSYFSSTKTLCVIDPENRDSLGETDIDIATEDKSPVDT
smiles,measurement,setting,value
Oc1ccccc1O,Potency,[1],> 46 µM
same,Potency,[2],> 46 µM
same,Potency,[3],inactive
same,Potency,[4],1.26 µM (active)
same,Potency,[5],inactive
same,Potency,[6],10 µM (active)
same,"activity change, negative = cytotoxicity",[7],-24.1%
same,Potency,[8],inactive
same,outcome,[9],inactive
same,Potency,[10],inactive
same,Potency,[11],inactive
same,outcome,[12],inactive
same,outcome,[13],inactive
same,outcome,[14],inactive
same,Potency,[15],inactive
same,Potency,[16],inactive
O=C(O)c1cc([N+](=O)[O-])ccc1NCCCc1ccccc1,Potency,[1],> 46 µM
same,Potency,[2],> 46 µM
same,outcome,[9],inactive
C[C@@H](NC(=O)/C(C#N)=C/c1ccc(O)c(O)c1)c1ccccc1,Potency,[1],> 46 µM
same,Potency,[2],> 46 µM
same,Potency,[3],12.6 µM (active)
CCCSc1ccc2nc(NC(=O)OC)[nH]c2c1,Potency,[1],> 20.6 µM
same,Potency,[2],> 20.6 µM
same,Potency,[3],inactive
same,outcome,[9],inactive
CN1CCc2ccccc2Cc2[nH]c3ccccc3c2CC1,Potency,[1],> 46 µM
same,Potency,[2],> 46 µM
same,outcome,[9],inactive
N#C/C(=C\c1ccc(O)c(O)c1)C(=O)c1ccc(O)c(O)c1,Potency,[1],> 46 µM
same,Potency,[2],> 46 µM
same,outcome,[9],inactive
COc1ccccc1N1CCN(CCCCNS(=O)(=O)c2cccc3c(N(C)C)cccc23)CC1,Potency,[1],> 46 µM
same,Potency,[2],> 46 µM
same,outcome,[9],inactive
N#C/C(=C\c1ccc(O)c(O)c1)C(=O)NCc1ccccc1,Potency,[1],> 46 µM
same,Potency,[2],> 46 µM
same,Potency,[3],inactive
same,outcome,[9],inactive
CN1CCc2cc(NC(=O)Nc3cccnc3)ccc21,Potency,[1],> 46 µM
same,Potency,[2],> 46 µM
same,Potency,[3],inactive
same,outcome,[9],inactive
CCCCCCCC/C=C\CCCCCCCC(=O)NCCO,Potency,[1],> 46 µM
same,Potency,[2],> 46 µM
same,outcome,[9],inactive
NCCCCC(=O)O,Potency,[1],> 46 µM
same,Potency,[2],> 46 µM
same,outcome,[9],inactive
NC(=O)C(=O)O,Potency,[1],> 46 µM
same,Potency,[2],> 46 µM
same,outcome,[9],inactive
O=C(O)CC[C@@H](C(=O)O)N1C(=O)c2ccccc2C1=O,Potency,[1],> 46 µM
same,Potency,[2],> 46 µM and > 9.22 µM
same,outcome,[9],inactive
CN=c1nc(-c2ccccc2)n(-c2ccccc2)s1,Potency,[1],> 46 µM
same,Potency,[2],> 46 µM
same,Potency,[3],inactive
same,outcome,[9],inactive
NC[C@@H]1O[C@H](C23CC4CC(CC(C4)C2)C3)Cc2c1ccc(O)c2O,Potency,[1],> 46 µM
same,Potency,[2],> 46 µM
same,Potency,[3],inactive
same,outcome,[9],inactive
Cc1ccc(O)c(N=Nc2ccccc2)n1,Potency,[1],> 46 µM
same,Potency,[2],> 46 µM
same,Potency,[3],inactive
same,outcome,[9],inactive
O=c1[nH]c2ccccc2n1CCCN1CCN(C(c2ccccc2)c2ccccc2)CC1,Potency,[1],> 46 µM and > 20.6 µM
same,Potency,[2],> 46 µM
CN(C)c1ccc(C(=C2C=CC(=[N+](C)C)C=C2)c2ccccc2)cc1,Potency,[1],> 46 µM
same,Potency,[2],> 9.22 µM
same,"activity change, negative = inhibition",[3],-22.8% [at 11.4 µM]
same,Potency,[17],0.0316 µM (active)
same,Potency,[4],0.2 µM (active)
same,Potency,[5],6.31 µM (active)
same,Potency,[18],0.0794 µM (active)
same,Potency,[6],0.1 µM (active)
same,Potency,[7],0.2 µM (active)
same,Potency,[8],0.316 µM (active)
same,outcome,[9],inactive
same,Potency,[10],0.631 µM (active)
same,outcome,[12],inactive
same,Potency,[15],1.26 µM (active)
same,Potency,[16],1 µM (active)
